Data from PubChem BioAssay (Tox21).
Where “and” joins values, the source holds several entries; their conditions need not be identical. Equal values may be shown once. Records with an inconclusive call do not appear. A call without a number means that no potency is given here. Calls of active or inactive are those of the source. Unless noted, calls follow the shape of the dose curve; as a rule, active = well fitted curve in the direction sought with a large enough effect in the repeat runs; inconclusive = weak or mixed curves; inactive = no such curve, though single readings can be large; an effect the other way counts as inactive or inconclusive.

How the values were obtained:
[1] = qHTS assay to identify small molecule agonists of the peroxisome proliferator-activated receptor delta (PPARd) signaling pathway - cell viability counter screen (AID 743211); also: nearly all actives have a fitted effect of over 55% in size
Procedure, shortened: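 Tox21 library compounds, delivered in DMSO, were incubated 17 h with PPARd-bla HEK293H cells; cytotoxicity was taken from CellTiter-Glo luminescence read 30 min after reagent addition.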

[2] = molecular target: Peroxisome proliferator-activated receptor delta (Homo sapiens) (UniProt Q03181); assay: qHTS assay to identify small molecule agonists of the peroxisome proliferator-activated receptor delta (PPARd) signaling pathway (AID 743212; calls by dose curve)
Chain of Peroxisome proliferator-activated receptor delta (Homo sapiens) (Q03181 whole entry, looked up): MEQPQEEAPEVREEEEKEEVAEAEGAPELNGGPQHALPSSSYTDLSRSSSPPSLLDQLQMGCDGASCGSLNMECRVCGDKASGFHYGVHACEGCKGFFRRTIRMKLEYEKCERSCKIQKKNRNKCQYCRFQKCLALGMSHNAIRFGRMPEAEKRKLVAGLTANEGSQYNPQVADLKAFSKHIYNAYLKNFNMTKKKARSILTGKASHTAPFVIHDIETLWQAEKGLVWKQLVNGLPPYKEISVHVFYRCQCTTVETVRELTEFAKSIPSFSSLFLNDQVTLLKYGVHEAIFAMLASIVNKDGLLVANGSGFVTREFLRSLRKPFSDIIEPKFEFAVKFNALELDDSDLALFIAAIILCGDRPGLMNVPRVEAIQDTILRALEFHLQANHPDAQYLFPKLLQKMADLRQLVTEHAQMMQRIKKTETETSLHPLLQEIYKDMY
Procedure, shortened: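 Tox21 library screened in GeneBLAzer PPARd UAS-bla HEK293H cells. After compound treatment at 37 C, a FRET-based beta-lactamase substrate was applied for 2 h and fluorescence recorded.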

[3] = qHTS assay to identify small molecule antagonists of the peroxisome proliferator-activated receptor delta (PPARd) signaling pathway - cell viability counter screen (AID 743213); also: nearly all actives have a fitted effect of over 50% in size
Procedure, shortened: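 CellTiter-Glo was added to PPARd-bla HEK293H wells following 17 h compound treatment in the presence of 300 nM L165041. Luminescence was recorded after 30 min at room temperature.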

[4] = molecular target: Peroxisome proliferator-activated receptor delta (Homo sapiens) (UniProt Q03181); assay: qHTS assay to identify small molecule antagonists of the peroxisome proliferator-activated receptor delta (PPARd) signaling pathway (AID 743215; active = well fitted inhibition curve with a large enough effect in the signal ratio in the repeat runs, not every such curve was filed as active; the % refers to the signal ratio;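 also: cells stimulated with agonist L165041 at 300 nM final during compound exposure; series mostly up to about 62 µM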)
Procedure, shortened: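 Agonist L165041 (300 nM final) added with compound to PPARd-bla HEK293H UAS-bla reporter cells; 17 h incubation at 37 C. Read-out: LiveBLAzer FRET substrate, 2 h at room temperature, fluorescence intensity.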

[5] = molecular target: Bile acid receptor (Homo sapiens) (UniProt Q96RI1); assay: qHTS assay to identify small molecule antagonists of the farnesoid-X-receptor (FXR) signaling pathway (AID 743217; active = well fitted inhibition curve with a large enough effect in the signal ratio in the repeat runs, not every such curve was filed as active; the % refers to the signal ratio)
Chain of Bile acid receptor (Homo sapiens) (Q96RI1 whole entry, looked up): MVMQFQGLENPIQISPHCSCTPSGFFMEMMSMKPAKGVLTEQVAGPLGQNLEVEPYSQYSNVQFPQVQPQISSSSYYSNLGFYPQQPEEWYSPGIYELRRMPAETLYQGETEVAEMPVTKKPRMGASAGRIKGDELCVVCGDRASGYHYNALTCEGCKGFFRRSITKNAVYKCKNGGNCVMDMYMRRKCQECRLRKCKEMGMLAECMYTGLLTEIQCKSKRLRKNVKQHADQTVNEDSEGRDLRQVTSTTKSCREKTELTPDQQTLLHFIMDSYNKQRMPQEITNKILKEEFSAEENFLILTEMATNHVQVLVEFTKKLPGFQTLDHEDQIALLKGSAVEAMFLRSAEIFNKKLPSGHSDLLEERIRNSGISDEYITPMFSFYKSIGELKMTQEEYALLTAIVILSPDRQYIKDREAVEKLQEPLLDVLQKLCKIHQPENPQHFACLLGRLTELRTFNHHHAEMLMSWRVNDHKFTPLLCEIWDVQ
Procedure, shortened: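 Antagonist mode: chenodeoxycholic acid at 50 uM final stimulates a UAS-driven beta-lactamase reporter in HEK 293T FXR-bla cells during 16 h, 37C compound exposure. Read-out is FRET substrate fluorescence after 2 h at room temperature.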

[6] = qHTS assay to identify small molecule agonists of the farnesoid-X-receptor (FXR) signaling pathway - cell viability counter screen (AID 743218); also: nearly all actives have a fitted effect of over 45% in size
Procedure, shortened: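 Viability counter screen in the same wells: CellTiter-Glo luminescence, 30 min room-temperature incubation, measured after the beta-lactamase read. Cells were GeneBLAzer FXR-UAS-bla HEK 293T, compound-treated 16 h at 37C.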

[7] = molecular target: Bile acid receptor (Homo sapiens) (UniProt Q96RI1); assay: qHTS assay to identify small molecule agonists of the farnesoid-X-receptor (FXR) signaling pathway (AID 743220; active = well fitted activation curve with a large enough effect in the signal ratio in the repeat runs, not every such curve was filed as active; the % refers to the signal ratio)
Procedure, shortened: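 FXR-UAS-bla HEK 293T cells carrying a UAS-driven beta-lactamase reporter were plated for 5 h at 37C/5% CO2, then exposed to DMSO-dissolved Tox21 10K compounds for 16 h at 37C. A LiveBLAzer B/G FRET substrate was loaded for 2 h at room temperature before fluorescence reading.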

[8] = qHTS assay to identify small molecule antagonists of the farnesoid-X-receptor (FXR) signaling pathway - cell viability counter screen (AID 743221; active = well fitted cell-killing curve with a large enough effect in the repeat runs, not every such curve was filed as active; also: nearly all actives have a fitted effect of over 50% in size)
Procedure, shortened: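 Cytotoxicity is taken from ATP luminescence (CellTiter-Glo, 30 min, room temperature) in FXR-bla HEK 293T cells previously incubated 16 h at 37 C with compound and chenodeoxycholic acid at 50 uM final.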

[9] = molecular target: Vitamin D3 receptor (Homo sapiens) (UniProt P11473); assay: qHTS assay to identify small molecule agonists of the vitamin D receptor (VDR) signaling pathway (AID 743222; calls by dose curve)
Chain of Vitamin D3 receptor (Homo sapiens) (P11473 whole entry, looked up): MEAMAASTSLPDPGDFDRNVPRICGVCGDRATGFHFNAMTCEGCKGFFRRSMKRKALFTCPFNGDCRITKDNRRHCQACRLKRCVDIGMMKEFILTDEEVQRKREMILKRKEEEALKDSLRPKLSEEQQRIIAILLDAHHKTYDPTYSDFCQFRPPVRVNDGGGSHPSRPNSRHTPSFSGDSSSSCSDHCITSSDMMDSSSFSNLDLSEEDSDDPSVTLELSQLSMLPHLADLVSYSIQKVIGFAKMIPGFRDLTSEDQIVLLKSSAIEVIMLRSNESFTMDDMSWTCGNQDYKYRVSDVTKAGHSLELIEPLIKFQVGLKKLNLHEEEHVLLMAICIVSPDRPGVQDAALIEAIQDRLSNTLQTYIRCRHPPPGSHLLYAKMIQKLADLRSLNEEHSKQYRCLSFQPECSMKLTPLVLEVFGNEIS
Procedure, shortened: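 Agonist mode, beta-lactamase reporter: fluorescence from LiveBLAzer B/G FRET substrate (2 h, room temperature) read after 16 h compound treatment at 37 C of VDR-bla cells, which were pre-incubated 4 h after seeding.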

[10] = molecular target: Vitamin D3 receptor (Homo sapiens) (UniProt P11473); assay: qHTS assay to identify small molecule antagonists of the vitamin D receptor (VDR) signaling pathway (AID 743223; active = well fitted inhibition curve with a large enough effect in the signal ratio in the repeat runs, not every such curve was filed as active; the % refers to the signal ratio)
Procedure, shortened: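 Quantitative HTS in VDR-bla reporter cells stimulated with 1alpha,25-dihydroxyvitamin D3, 3 nM final. Compound exposure 16 h, 37C, 5% CO2. Read-out: beta-lactamase FRET substrate fluorescence, 2 h RT.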

[11] = qHTS assay to identify small molecule agonists of the vitamin D receptor (VDR) signaling pathway - cell viability counter screen (AID 743224); also: series mostly up to about 63 µM; nearly all actives have a fitted effect of over 50% in size
Procedure, shortened: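 Counter screen run in the same wells as the VDR-bla reporter assay: CellTiter-Glo luminescence, 30 min at room temperature, after 16 h compound treatment at 37C of cells pre-plated for 4 h.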

[12] = qHTS assay to identify small molecule antagonists of the vitamin D receptor (VDR) signaling pathway - cell viability counter screen (AID 743225); also: nearly all actives have a fitted effect of over 50% in size
Procedure, shortened: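 Same-well multiplex: following 16 h treatment of HEK 293T cells carrying a UAS-driven beta-lactamase reporter with compound and agonist (3 nM final), and a 2 h FRET substrate step, CellTiter-Glo was added and luminescence read after 30 min.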

[13] = qHTS assay to identify small molecule agonists of the NFkB signaling pathway (AID 1159509; active = well fitted curve in the direction sought with a large enough effect in the signal ratio in the repeat runs, not every such curve was filed as active; the % refers to the signal ratio; also: series mostly up to about 61 µM)
Procedure, shortened: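 Agonist activity was read as beta-lactamase-driven FRET change (460 and 530 nm emission, 405 nm excitation) following 1.5 hr substrate loading at room temperature. Beforehand, ME-180 NFkB-bla reporter cells were treated with compounds for 5 hr at 37 C.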

[14] = qHTS assay to identify small molecule agonists of the NFkB signaling pathway - cell viability counter screen (AID 1159515; calls by dose curve; also: series mostly up to about 61 µM; nearly all actives have a fitted effect of over 55% in size)
Procedure, shortened: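 Read by CellTiter-Glo luminescence (30 min, room temperature) in the wells also used for the beta-lactamase FRET read. ME-180 NFkB-bla cells at 2,000 per well were plated overnight, then exposed to compound for 5 hr at 37 C.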

[15] = qHTS assay to identify small molecule agonists of the endoplasmic reticulum stress response signaling pathway (AID 1159516; active = well fitted activation curve with a large enough effect in the signal ratio in the repeat runs, not every such curve was filed as active; the % refers to the signal ratio)
Procedure, shortened: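 Ratiometric FRET readout (405 nm excitation; 460 and 530 nm emission) of a beta-lactamase gene driven by the ER stress response element, after 2 hr substrate loading. HeLa ESRE-bla cells were seeded overnight and treated with compounds for only 5 hr at 37 C.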

[16] = qHTS assay to identify small molecule agonists of the endoplasmic reticulum stress response signaling pathway - cell viability counter screen (AID 1159517; calls by dose curve)
Procedure, shortened: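 In parallel with the ESRE reporter read, cytotoxicity was scored by CellTiter-Glo luminescence (30 min, room temperature) on HeLa ESRE-bla cells dosed for 5 hr.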

[17] = qHTS assay to identify small molecule antagonists of the retinoid-related orphan receptor gamma (ROR-gamma) signaling pathway - cell viability counter screen (AID 1159520); also: nearly all actives have a fitted effect of over 50% in size
Procedure, shortened: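 Tet-on ROR gamma CHO cells were given compounds for 2 hr, then doxycycline hyclate at 1 uM final, and incubated 16 hr at 37 C. Viability was measured as ATP content by CellTiter-Glo luminescence.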

[18] = molecular target: Nuclear receptor ROR-gamma (Homo sapiens) (UniProt P51449); assay: qHTS assay to identify small molecule antagonists of the retinoid-related orphan receptor gamma (ROR-gamma) signaling pathway (AID 1159521; also: nearly all actives have a fitted effect of over 50% in size; also: potency is read from the fitted curve at half-maximal effect)
Procedure, shortened: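 Inducible-expression reporter assay: doxycycline (1 uM final) switched on RORγ in CHO cells bearing a ROR response element-luciferase construct, with test compounds present from 2 h beforehand. Decreased luminescence after 16 h defined antagonist activity.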

[19] = qHTS assay to identify small molecule agonists of the AP-1 signaling pathway - cell viability counter screen (AID 1159525; calls by dose curve; also: nearly all actives have a fitted effect of over 55% in size)
Procedure, shortened: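 Same-well cytotoxicity counter screen of the Tox21 10K library in ME-180 cells. The readout is ATP-dependent luminescence after 5 h compound treatment. Data are normalised to DMSO and tetra n-octyl ammonium bromide controls.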

[20] = qHTS assay to identify small molecule agonists of the AP-1 signaling pathway (AID 1159526; calls by dose curve)

Row | SMILES | outcome [1] | Potency [2] | outcome [3] | outcome [4] | outcome [5] | outcome [6] | outcome [7] | outcome [8] | outcome [9] | outcome [10] | outcome [11] | outcome [12] | outcome [13] | outcome [14] | outcome [15] | Potency [16] | outcome [17] | Potency [18] | outcome [19] | Potency [20]
1 | CC(=O)c1ccc(O)cc1 | inactive | inactive | inactive | inactive | inactive | inactive | inactive | inactive | inactive | inactive | inactive | inactive | inactive | inactive | inactive | inactive | inactive | inactive | inactive | inactive
2 | CC(=O)OCc1ccco1 | inactive | inactive | inactive | inactive |  | inactive |  | inactive | inactive | inactive | inactive | inactive | inactive | inactive | inactive | inactive | inactive | inactive | inactive | inactive
3 | CCNc1ccccc1 | inactive | inactive | inactive | inactive | inactive | inactive | inactive | inactive | inactive | inactive | inactive | inactive | inactive | inactive | inactive | inactive | inactive | inactive | inactive | inactive
4 | COc1ccccc1OCC(O)CO (centres undefined) | inactive | inactive | inactive | inactive |  | inactive |  | inactive | inactive | inactive | inactive | inactive | inactive | inactive | inactive | inactive | inactive | inactive | inactive | inactive
5 | CN(C)CCOC(=O)COc1ccc(Cl)cc1 | inactive | inactive | inactive | inactive |  | inactive |  | inactive | inactive | inactive | inactive | inactive | inactive | inactive | inactive | inactive | inactive | inactive | inactive | inactive
6 | CN(C)c1ccc(O)c2c1C[C@H]1C[C@H]3[C@H](N(C)C)C(=O)C(C(N)=O)=C(O)[C@@]3(O)C(=O)C1=C2O | inactive | inactive | inactive | inactive |  | inactive |  | inactive | inactive | inactive | inactive | inactive | inactive | inactive | inactive | inactive | inactive | 21.7 µM (active) and 26.6 µM (active) | inactive | inactive
7 | COC(=O)c1cccnc1 | inactive | inactive | inactive | inactive |  | inactive |  | inactive | inactive | inactive | inactive | inactive | inactive | inactive | inactive | inactive | inactive | inactive | inactive | inactive
8 | CCCCCCC=O | inactive | inactive | inactive | inactive |  | inactive |  | inactive | inactive | inactive | inactive | inactive | inactive | inactive | inactive | inactive | inactive | inactive | inactive | inactive
9 | CCCCC(C=O)CC (centres undefined) | inactive | inactive | inactive | inactive | inactive | inactive | inactive | inactive | inactive |  | inactive | inactive | inactive | inactive | inactive | inactive | inactive | inactive | inactive | inactive
10 | NCCNCCN | inactive | inactive | inactive | inactive |  | inactive |  | inactive | inactive | inactive | inactive | inactive | inactive | inactive | inactive | inactive | inactive | inactive | inactive | inactive
11 | CC(C)CC(=O)CC(C)CC(C)C (centres undefined) | inactive | inactive | inactive | inactive | inactive | inactive | inactive | inactive |  |  | inactive | inactive | inactive | inactive | inactive | inactive | inactive | inactive | inactive | inactive
12 | CCCCCCCCCCCCCCCC(=O)OC(C)C | inactive | inactive | inactive | inactive |  | inactive |  | inactive | inactive | inactive | inactive | inactive | inactive | inactive | inactive | inactive | inactive | inactive | inactive | inactive
13 | COc1ccc(C)cc1N | inactive | inactive | inactive | inactive |  | inactive |  | inactive | inactive | inactive | inactive | inactive | inactive | inactive | inactive | inactive | inactive | inactive | inactive | inactive
14 | CSc1ccc(Cl)cc1 | inactive | inactive | inactive | inactive | inactive | inactive | inactive | inactive | inactive | inactive | inactive | inactive | inactive | inactive | inactive | inactive | inactive | inactive | inactive | inactive
15 | CC(C)OP(=O)(CP(=O)(OC(C)C)OC(C)C)OC(C)C | inactive | inactive | inactive | inactive | inactive | inactive | inactive | inactive | inactive | inactive | inactive | inactive | inactive | inactive | inactive | inactive | inactive | inactive | inactive | inactive
